Data from PubChem BioAssay (NCI).
Compounds without any hit were thinned out: in the full panel of roughly 79,000, 15% have a hit. The source made the active and inactive calls. Cut-off read from the data, not from the text of the source: active = growth inhibition above about 70%; inactive = the rest.

Assays:
[1] = NCI Yeast Anticancer Drug Screen. Data for the mec2-1 strain (AID 157); conditions: S. cerevisiae mec2-1 strain, hits give high values
How it was run: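 Growth inhibition is read against vehicle-treated controls after compound exposure of the mec2-1 yeast strain, which is defective in DNA damage repair or cell cycle control.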

[2] = NCI Yeast Anticancer Drug Screen. Data for the rad14 strain (AID 159);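 note: 0% = growth of vehicle-treated control cultures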; conditions: S. cerevisiae rad14 strain growth inhibition, hits give high values
How it was run: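 Here, inhibition of yeast growth was measured after compound exposure, using a strain with a genetic defect in DNA damage repair and vehicle-treated cultures as the reference.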

[3] = NCI Yeast Anticancer Drug Screen. Data for the sgs1 mgt1 strain (AID 161);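 note: 0% = growth of cultures given vehicle only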; conditions: S. cerevisiae sgs1 mgt1 strain, hits give high values
How it was run: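 Yeast cells carrying a defined DNA-repair defect were exposed to test compounds. Growth inhibition was measured relative to vehicle-treated controls.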

[4] = NCI Yeast Anticancer Drug Screen. Data for the CLN2oe strain (AID 163);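 note: 0% = growth of vehicle-only control cultures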; conditions: S. cerevisiae CLN2oe strain, hits give high values
How it was run: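 Compound-treated yeast; growth vs vehicle ctrl = % inhibition. Genetically altered strain (cell-cycle control).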

[5] = NCI Yeast Anticancer Drug Screen. Data for the cln2 rad14 strain (AID 165);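 note: 0% = growth equal to vehicle treated cultures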; conditions: S. cerevisiae cln2 rad14 strain, hits give high values
How it was run: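 Growth inhibition, relative to vehicle-treated controls, is the read-out. The test organism is a yeast strain with defined genetic alterations, cln2 rad14.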

[6] = NCI Yeast Anticancer Drug Screen. Data for the bub3 strain (AID 167); conditions: S. cerevisiae bub3 mutant strain, hits give high values
How it was run: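 Whole-cell yeast assay. The mutant strain was incubated with compounds, and growth inhibition was determined by comparison with vehicle-treated cells.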

[7] = NCI Yeast Anticancer Drug Screen. Data for the wt2 strain (AID 169);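 note: 0% = growth of vehicle-treated yeast cultures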; conditions: S. cerevisiae wt2 strain growth inhibition, hits give high values
How it was run: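 Compound exposure of yeast; growth compared with vehicle controls; inhibition reported.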

[8] = NCI Yeast Anticancer Drug Screen. Data for the mlh1 strain (AID 171);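 note: 0% = growth of vehicle-treated control cultures of the same strain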; conditions: S. cerevisiae mlh1 strain growth inhibition, hits give high values
How it was run: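 Compounds are applied to a genetically altered yeast strain, and its growth is compared with that of vehicle-treated cultures to give percent inhibition.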

[9] = NCI Yeast Anticancer Drug Screen. Data for the sgs1 strain (AID 173);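 note: 0% = growth of vehicle-only control cultures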; conditions: S. cerevisiae sgs1 mutant, hits give high values
How it was run: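 Compounds applied to genetically altered yeast; growth compared with vehicle-treated cultures to give % inhibition.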

[10] = NCI Yeast Anticancer Drug Screen. Data for the mlh1 rad18 strain (AID 175); conditions: S. cerevisiae mlh1 rad18 strain growth inhibition, hits give high values
How it was run: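 Cells of a genetically altered yeast strain, deficient in DNA damage repair, were treated with compound. Their growth was then compared with that of vehicle-treated cultures to give inhibition.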

[11] = NCI Yeast Anticancer Drug Screen. Data for the rad18 strain (AID 177); conditions: S. cerevisiae rad18 mutant growth inhibition, hits give high values
How it was run: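 Compounds are applied to a repair-deficient yeast strain, and growth is compared with that of vehicle-treated cultures to give percent inhibition.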

[12] = NCI Yeast Anticancer Drug Screen. Data for the rad52 strain (AID 147);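 note: 0% = growth of vehicle-treated control cultures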; conditions: S. cerevisiae rad52 mutant growth inhibition, hits give high values
How it was run: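 DNA repair-defective yeast; compound exposure; growth scored against vehicle controls.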

[13] = NCI Yeast Anticancer Drug Screen. Data for the wt1 strain (AID 149);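 note: 0% = growth of vehicle-treated wt1 cultures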; conditions: S. cerevisiae wt1 strain (SPY 50644) growth inhibition, hits give high values
How it was run: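 Measured: growth of wt1 yeast under compound versus vehicle treatment, reported as inhibition.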

[14] = NCI Yeast Anticancer Drug Screen. Data for the rad50EPP+ strain (AID 151);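 note: 0% = growth of vehicle-treated control cultures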; conditions: S. cerevisiae rad50 mutant strain, hits give high values
How it was run: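 rad50EPP+ yeast treated with test compounds. Readout: growth vs vehicle control.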

[15] = NCI Yeast Anticancer Drug Screen. Data for the mgt1 strain (AID 153); conditions: S. cerevisiae mgt1 mutant growth inhibition, hits give high values
How it was run: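 Growth inhibition relative to vehicle controls was scored for the mgt1 yeast strain after compound exposure.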

[16] = NCI Yeast Anticancer Drug Screen. Data for the rad50 strain (AID 155);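 note: 0% = growth of vehicle-only cultures of the same strain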; conditions: S. cerevisiae rad50 strain growth inhibition, hits give high values
How it was run: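 Growth of the mutant yeast was measured after compound exposure and referenced to vehicle-treated cultures.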

[17] = at 5.0 µM (retest, dose inferred, filed as 0.5)
[18] = at 50.0 µM (retest, dose inferred, filed as 5.0)

Measured: growth inhibition

O=S(=O)(NC1CCCC(c2ccccc2)C1)c1ccccc1 (centres undefined)
active: [1]; at 100.0 µM 82% | [2]; at 100.0 µM 96% | [4]; at 100.0 µM 95% | [6]; [18] 76% | [6]; at 100.0 µM 87% | [7]; at 100.0 µM 90% | [8]; at 100.0 µM 82% | [9]; at 100.0 µM 97% | [10]; [18] 76% | [11]; at 100.0 µM 93%
inactive: [1]; [17] -12% | [1]; at 11.0 µM -3% | [1]; at 33.0 µM 0% | [1]; [18] -7% | [1]; at 50.0 µM 24.6% | [2]; at 1.2 µM 1% | [2]; at 3.7 µM 2% | [2]; at 11.0 µM 2% | [2]; at 33.0 µM 4% | [3]; [17] -24% | [3]; [18] 23% | [3]; at 50.0 µM 19.4% | [4]; at 1.2 µM -4% | [4]; at 3.7 µM -4% | [4]; at 11.0 µM 2% | [4]; at 33.0 µM 9% | [5]; [17] -13% | [5]; [18] 16% | [5]; at 50.0 µM 50.8% | [6]; at 1.2 µM 1% | [6]; at 3.7 µM -1% | [6]; [17] -8% | [6]; at 11.0 µM 0% | [6]; at 33.0 µM 15% | [6]; at 50.0 µM 60.8% | [7]; at 1.2 µM -4% | [7]; at 3.7 µM -7% | [7]; at 11.0 µM -3% | [7]; at 33.0 µM -6% | [8]; at 1.2 µM -2% | [8]; at 3.7 µM 0% | [8]; at 11.0 µM -1% | [8]; at 33.0 µM 3% | [9]; at 1.2 µM -4% | [9]; at 3.7 µM 4% | [9]; at 11.0 µM -2% | [9]; at 33.0 µM 1% | [10]; [17] -26% | [10]; at 50.0 µM 57.8% | [11]; at 1.2 µM 0% | [11]; at 3.7 µM -2% | [11]; at 11.0 µM 1% | [11]; at 33.0 µM 3%

NC(CCCCCCCCCCCCC(N)C(=O)c1ccccc1)C(=O)c1ccccc1 (centres undefined)
active: [12]; at 11.0 µM 88% | [12]; at 33.0 µM 92% | [12]; at 100.0 µM 96% | [13]; at 11.0 µM 75% | [13]; at 33.0 µM 95% | [13]; at 100.0 µM 95% | [15]; at 100.0 µM 94% | [16]; at 11.0 µM 81% | [16]; at 33.0 µM 85% | [16]; [18] 88% | [16]; at 100.0 µM 93% | [1]; [18] 92% | [1]; at 100.0 µM 91% | [2]; at 100.0 µM 96% | [3]; [18] 94% | [4]; at 33.0 µM 91% | [4]; at 100.0 µM 95% | [5]; [18] 92% | [6]; at 11.0 µM 74% | [6]; at 33.0 µM 95% | [6]; [18] 94% | [6]; at 100.0 µM 91% | [7]; at 11.0 µM 83% | [7]; at 33.0 µM 96% | [7]; at 100.0 µM 96% | [8]; at 33.0 µM 94% | [8]; at 100.0 µM 93% | [9]; at 11.0 µM 82% | [9]; at 33.0 µM 96% | [9]; at 100.0 µM 95% | [11]; at 33.0 µM 96% | [11]; at 100.0 µM 96%
inactive: [12]; at 1.2 µM -3% | [12]; at 3.7 µM -4% | [13]; at 1.2 µM -4% | [13]; at 3.7 µM -12% | [14]; at 1.2 µM -2% | [14]; at 3.7 µM -1% | [14]; at 11.0 µM -2% | [14]; at 33.0 µM -1% | [14]; at 100.0 µM -3% | [15]; at 1.2 µM -5% | [15]; at 3.7 µM -9% | [15]; at 11.0 µM 17% | [15]; at 33.0 µM 39% | [16]; at 1.2 µM -3% | [16]; at 3.7 µM -6% | [16]; [17] -9% | [16]; at 50.0 µM -5.55% | [1]; at 1.2 µM -6% | [1]; at 3.7 µM -15% | [1]; [17] -15% | [1]; at 11.0 µM 43% | [1]; at 33.0 µM 61% | [1]; at 50.0 µM -9.95% | [2]; at 1.2 µM -6% | [2]; at 3.7 µM -12% | [2]; at 11.0 µM 38% | [2]; at 33.0 µM 62% | [3]; [17] -10% | [3]; at 50.0 µM -12.2% | [4]; at 1.2 µM -9% | [4]; at 3.7 µM -20% | [4]; at 11.0 µM 52% | [5]; [17] -26% | [5]; at 50.0 µM -32.3% | [6]; at 1.2 µM -3% | [6]; at 3.7 µM 0% | [6]; [17] 4% | [6]; at 50.0 µM -2.55% | [7]; at 1.2 µM -4% | [7]; at 3.7 µM -8% | [8]; at 1.2 µM -4% | [8]; at 3.7 µM -10% | [8]; at 11.0 µM 59% | [9]; at 1.2 µM -5% | [9]; at 3.7 µM -7% | [10]; [17] -8% | [10]; [18] -13% | [10]; at 50.0 µM -10.4% | [11]; at 1.2 µM -6% | [11]; at 3.7 µM -9% | [11]; at 11.0 µM 41%

Cc1c2c(nc3ccccc13)C(=O)c1cccnc1C2=O
inactive: [12]; at 1.2 µM -10% | [12]; at 3.7 µM 0% | [12]; at 11.0 µM 9% | [13]; at 1.2 µM 2% | [13]; at 3.7 µM 9% | [13]; at 11.0 µM 6% | [13]; at 33.0 µM 17% | [14]; at 1.2 µM -6% | [14]; at 3.7 µM -11% | [14]; at 11.0 µM -2% | [14]; at 33.0 µM 45% | [15]; at 1.2 µM 1% | [15]; at 3.7 µM -1% | [15]; at 11.0 µM -10% | [15]; at 33.0 µM 13% | [16]; at 1.2 µM 9% | [16]; at 3.7 µM 15% | [16]; [17] 57% | [16]; at 11.0 µM 21% | [1]; at 1.2 µM -18% | [1]; at 3.7 µM -10% | [1]; [17] -4% | [1]; at 11.0 µM -13% | [1]; at 33.0 µM 7% | [1]; at 50.0 µM 66.8% | [2]; at 1.2 µM 3% | [2]; at 3.7 µM 3% | [2]; at 11.0 µM 4% | [2]; at 33.0 µM 23% | [3]; [17] 1% | [4]; at 1.2 µM -8% | [4]; at 3.7 µM 1% | [4]; at 11.0 µM 3% | [4]; at 33.0 µM 11% | [5]; [17] -1% | [5]; at 50.0 µM 64% | [6]; at 1.2 µM 5% | [6]; at 3.7 µM 7% | [6]; [17] 12% | [6]; at 11.0 µM -13% | [6]; at 33.0 µM 4% | [7]; at 1.2 µM 3% | [7]; at 3.7 µM -3% | [7]; at 11.0 µM 17% | [7]; at 33.0 µM 20% | [8]; at 1.2 µM 22% | [8]; at 3.7 µM 15% | [8]; at 11.0 µM 20% | [8]; at 33.0 µM 17% | [9]; at 1.2 µM -9% | [9]; at 3.7 µM -11% | [9]; at 11.0 µM -9% | [9]; at 33.0 µM 11% | [10]; [17] 19% | [11]; at 1.2 µM -11% | [11]; at 3.7 µM -5% | [11]; at 11.0 µM 0% | [11]; at 33.0 µM 23%
active: [12]; at 33.0 µM 75% | [12]; at 100.0 µM 94% | [13]; at 100.0 µM 81% | [14]; at 100.0 µM 92% | [15]; at 100.0 µM 78% | [16]; at 33.0 µM 78% | [16]; [18] 90% | [16]; at 50.0 µM 77.8% | [16]; at 100.0 µM 94% | [1]; [18] 90% | [1]; at 100.0 µM 83% | [2]; at 100.0 µM 81% | [3]; [18] 78% | [3]; at 50.0 µM 79.2% | [4]; at 100.0 µM 78% | [5]; [18] 72% | [6]; [18] 83% | [6]; at 50.0 µM 75.7% | [6]; at 100.0 µM 83% | [7]; at 100.0 µM 73% | [8]; at 100.0 µM 84% | [9]; at 100.0 µM 81% | [10]; [18] 90% | [10]; at 50.0 µM 84% | [11]; at 100.0 µM 90%
